# Laboratory results: PubChem BioAssay (NCATS)
# Records with an inconclusive call do not appear. Entries that show only a call come without a potency. Calls of active or inactive are those of the source. Calls come from the whole dose curve; as a rule, active = well fitted curve in the direction sought with a large enough effect; inconclusive = small, poorly fitted or top-dose-only effect, or another doubt; inactive = no such curve, though single readings can be large; an effect the other way counts as inactive or inconclusive.
# Assays:
# [1] = qHTS of pediatric cancer cell lines to identify multiple opportunities for drug repurposing: Primary screen for Rh30 cells (AID 1347107); note: series mostly up to about 46 µM; nearly all actives have a fitted effect of over 75% in size
# How it was run: (§1)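 Cells (500-1,000/well) in growth media were settled 5 h at 37 degrees C, then given compounds for 48 h. Viability was read as CellTiter-Glo luminescence. Primary runs used MIPE at 11 points (0.78 nM-46 µM) and NPC at 8 points (0.59 nM-46 µM); follow-ups used 11 points.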
# [2] = qHTS of pediatric cancer cell lines to identify multiple opportunities for drug repurposing: Primary screen for Rh41 cells (AID 1347108);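 note: series mostly up to about 46 µM; luminescence drop marks cytotoxic hits; nearly all actives have a fitted effect of over 70% in size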
# How it was run: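 Quantitative HTS format: each compound titrated (MIPE 11 points from 0.78 nM, NPC 8 points from 0.59 nM) onto cells plated 5 hours earlier. After 48 h at 37 degrees C, CellTiter-Glo luminescence was recorded.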
# [3] = qHTS of pediatric cancer cell lines to identify multiple opportunities for drug repurposing: Confirmatory screen for SK-N-MC cells (AID 1347111);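 note: potency is the fitted concentration of half-maximal effect; cells exposed to compound for 48 h before the readout; nearly all actives have a fitted effect of over 70% in size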
# How it was run: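 Metabolically active cells were quantified by ATP-dependent luminescence (CellTiter-Glo, 15 min at room temperature) following 48 h treatment. Cells had been plated at 500-1,000 per well and settled for 5 h beforehand.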
# [4] = qHTS of pediatric cancer cell lines to identify multiple opportunities for drug repurposing: Confirmatory screen for BT-12 cells (AID 1347112); note: nearly all actives have a fitted effect of over 55% in size
# How it was run: as §1
# [5] = qHTS of pediatric cancer cell lines to identify multiple opportunities for drug repurposing: Confirmatory screen for BT-37 cells (AID 1347117); note: nearly all actives have a fitted effect of over 55% in size; note: potency is the fitted concentration of half-maximal effect
# How it was run: as §1
# [6] = qHTS of pediatric cancer cell lines to identify multiple opportunities for drug repurposing: Confirmatory screen for TC32 cells (AID 1347118);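 note: potency is the fitted concentration of half-maximal effect; cells exposed to compound for 48 h before the read; nearly all actives have a fitted effect of over 65% in size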
# How it was run: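 Luminescent CellTiter-Glo read-out of metabolically active TC32 cells after 48 h compound exposure. Primary: MIPE 11-point, 0.78 nM–46 µM; NPC 8-point, 0.59 nM–46 µM. Confirmatory: 11-point dilutions.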
# [7] = qHTS of pediatric cancer cell lines to identify multiple opportunities for drug repurposing: Confirmatory screen for MG 63 (6-TG R) cells (AID 1347119); note: nearly all actives have a fitted effect of over 55% in size
# How it was run: as §1
# [8] = qHTS of pediatric cancer cell lines to identify multiple opportunities for drug repurposing: Confirmatory screen for control Hh wild type fibroblast cells (AID 1347121); note: nearly all actives have a fitted effect of over 70% in size
# How it was run: as §1
# [9] = qHTS of pediatric cancer cell lines to identify multiple opportunities for drug repurposing: Confirmatory screen for U-2 OS cells (AID 1347122); note: potency is the fitted concentration of half-maximal effect; nearly all actives have a fitted effect of over 65% in size
# How it was run: as §1
# [10] = qHTS of pediatric cancer cell lines to identify multiple opportunities for drug repurposing: Confirmatory screen for Rh41 cells (AID 1347123); note: potency is the fitted concentration of half-maximal effect; nearly all actives have a fitted effect of over 60% in size
# How it was run: as §1
# [11] = qHTS of pediatric cancer cell lines to identify multiple opportunities for drug repurposing: Confirmatory screen for Rh18 cells (AID 1347125); note: nearly all actives have a fitted effect of over 55% in size
# How it was run: as §1
# [12] = qHTS of pediatric cancer cell lines to identify multiple opportunities for drug repurposing: Confirmatory screen for Saos-2 cells (AID 1347127); note: nearly all actives have a fitted effect of over 60% in size; note: potency is the fitted concentration of half-maximal effect
# How it was run: as §1
# [13] = qHTS of pediatric cancer cell lines to identify multiple opportunities for drug repurposing: Confirmatory screen for NB1643 cells (AID 1347109); note: nearly all actives have a fitted effect of over 45% in size
# How it was run: as §1
# [14] = qHTS of pediatric cancer cell lines to identify multiple opportunities for drug repurposing: Confirmatory screen for A673 cells (AID 1347110);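 note: potency is the fitted concentration of half-maximal effect; cells exposed to compound for 48 h before the viability read; nearly all actives have a fitted effect of over 65% in size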
# How it was run: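 A673 cells at 500-1,000 cells/well were dosed 5 h after plating, in dilution series up to 46 uM final; primary runs used 8 or 11 points and confirmatory runs used 11 points. Viability was read by CellTiter-Glo luminescence after 48 h, against DMSO and 2.3 uM bortezomib controls.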
# [15] = qHTS of pediatric cancer cell lines to identify multiple opportunities for drug repurposing: Confirmatory screen for LAN-5 cells (AID 1347113); conditions: outcome: dose series up to 45.9 µM; note: nearly all actives have a fitted effect of over 65% in size
# How it was run: as §1
# [16] = qHTS of pediatric cancer cell lines to identify multiple opportunities for drug repurposing: Confirmatory screen for NB-EBc1 cells (AID 1347115);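 note: cells exposed to compound for 48 h before the viability read; nearly all actives have a fitted effect of over 45% in size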
# How it was run: as §1
# [17] = qHTS of pediatric cancer cell lines to identify multiple opportunities for drug repurposing: Confirmatory screen for SJ-GBM2 cells (AID 1347116); conditions: outcome: dose series up to 45.9 µM; note: nearly all actives have a fitted effect of over 60% in size
# How it was run: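 Viability measured as metabolically active cells via CellTiter-Glo luminescence following 48 hours of compound exposure, 11-point dilutions in confirmatory testing. 500-1,000 cells/well plated 5 hours before dosing; controls were DMSO and 2.3 µM bortezomib.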
# [18] = qHTS of pediatric cancer cell lines to identify multiple opportunities for drug repurposing: Confirmatory screen for RD cells (AID 1347124)
# How it was run: as §1
# [19] = qHTS of pediatric cancer cell lines to identify multiple opportunities for drug repurposing: Confirmatory screen for Rh30 cells (AID 1347126)
# How it was run: as §1
compound,measurement,setting,value
COc1cc(OC)c(OC)cc1C=O,outcome,[1],inactive
same,Potency,[2],inactive
Nc1ccc([As](=O)(O)O)cc1,outcome,[1],inactive
same,Potency,[2],inactive
C[N+]1(CCF)[C@@H]2CC[C@H]1CC(OC(=O)C(O)(c1ccccc1)c1ccccc1)C2 (some centres undefined),outcome,[1],inactive
same,Potency,[2],inactive
CCN[C@H](C)Cc1cccc(C(F)(F)F)c1,outcome,[1],inactive
same,Potency,[2],inactive
COP(=S)(OC)SCN1C(=O)c2ccccc2C1=O,outcome,[1],inactive
COc1cc(CCN)cc(OC)c1OC,outcome,[1],inactive
C#CC(O)(C=CCl)CC (centres undefined),outcome,[1],inactive
same,Potency,[2],inactive
O=C1OC(c2ccc(O)c(S(=O)(=O)O)c2)(c2ccc(O)c(S(=O)(=O)O)c2)c2c(Br)c(Br)c(Br)c(Br)c21,outcome,[1],inactive
same,Potency,[2],inactive
Nc1ccccc1C(=O)O,outcome,[1],inactive
same,Potency,[2],inactive
CN(C)CCc1c[nH]c2cccc(OP(=O)(O)O)c12,outcome,[1],inactive
same,Potency,[2],inactive
C[C@]12CCC(=O)C=C1CC[C@@H]1[C@@H]2CC[C@]2(C)C(=O)CC[C@@H]12,outcome,[1],inactive
same,Potency,[2],inactive
CC(C)=CC1C(C(=O)OCN2C(=O)C3=C(CCCC3)C2=O)C1(C)C (centres undefined),outcome,[1],inactive
same,Potency,[2],inactive
CCCCCCC(=O)CCCCCC/C=C/C[C@@H](O)[C@H](O)[C@@](N)(CO)C(=O)O,outcome,[1],inactive
same,Potency,[2],inactive
CC(C)C[C@H](CN)CC(=O)O,outcome,[1],inactive
COP(=S)(OC)Oc1cc(Cl)c(Cl)cc1Cl,outcome,[1],inactive
same,Potency,[2],inactive
C[C@]12Cc3cn[nH]c3C[C@@H]1CC[C@@H]1[C@@H]2CC[C@@]2(C)[C@H]1CC[C@]2(C)O,outcome,[1],inactive
COc1cc(CC(C)N)cc(OC)c1OC (centres undefined),outcome,[1],inactive
same,Potency,[2],inactive
C[C@]12CC[C@@H]3c4ccc(OC(=O)N(CCCl)CCCl)cc4CC[C@H]3[C@@H]1CC[C@@H]2O,outcome,[1],inactive
same,Potency,[2],inactive
CCN[C@@H](C)Cc1ccccc1,outcome,[1],inactive
same,Potency,[2],inactive
CCN[C@@H](C)Cc1cccc(C(F)(F)F)c1,outcome,[1],inactive
same,Potency,[2],inactive
COc1cccc([C@@]2(O)CCCC[C@@H]2CN(C)C)c1,outcome,[1],inactive
same,Potency,[2],inactive
CCN(CC)CCc1c[nH]c2ccccc12,outcome,[1],inactive
CC1(C)C(C=C(Cl)Cl)C1C(=O)OC(C#N)c1cccc(Oc2ccccc2)c1 (centres undefined),outcome,[1],inactive
same,Potency,[2],inactive
CC(Cc1ccccc1)NCCn1cnc2c1c(=O)n(C)c(=O)n2C (centres undefined),outcome,[1],inactive
same,Potency,[2],inactive
CCC1(CC)C(=O)C=CNC1=O,outcome,[1],inactive
same,Potency,[2],inactive
CNC(C)(C)Cc1ccccc1,outcome,[1],inactive
same,Potency,[2],inactive
CC(C)NC(C)C,outcome,[1],inactive
same,Potency,[2],inactive
O=C1OC(CCN2CCCCC2)OC1(c1ccccc1)c1ccccc1 (centres undefined),outcome,[1],inactive
same,Potency,[2],inactive
CC(Cc1ccccc1)N(C)Cc1ccco1 (centres undefined),outcome,[1],inactive
same,Potency,[2],inactive
CC(=O)C1CCOC1=O (centres undefined),outcome,[1],inactive
same,Potency,[2],inactive
C[C@]12CC[C@H]3[C@@H](CCC4=CC(=O)CC[C@@H]43)[C@@H]1CC[C@@H]2OC(=O)CCC1CCCCC1,outcome,[1],inactive
same,Potency,[2],inactive
C=CCC1(C(C)CC)C(=O)NC(=O)NC1=O (centres undefined),outcome,[1],inactive
CCN(CC)C(=O)[C@@H]1C=C2c3cccc4[nH]cc(c34)C[C@H]2N(C)C1,outcome,[1],inactive
O=C(O)c1ccc(=O)[nH]c1,outcome,[1],inactive
same,Potency,[2],inactive
NC1=NC(=O)C(c2ccccc2)O1 (centres undefined),outcome,[1],inactive
same,Potency,[2],inactive
CCC(C)C(C)(COC(N)=O)COC(N)=O (centres undefined),outcome,[1],inactive
same,Potency,[2],inactive
O=c1[nH]c2ccccc2n1C1CCNCC1,outcome,[1],inactive
same,Potency,[2],inactive
O=C1CN=C(c2ccccc2)c2cc([N+](=O)[O-])ccc2N1,outcome,[1],inactive
same,Potency,[2],inactive
COP(=S)(OC)Oc1ccc(SC)c(C)c1,Potency,[2],inactive
CCCCC/C=C\C/C=C\C/C=C\C/C=C\CCCC(=O)NCC(=O)O,outcome,[1],inactive
same,Potency,[2],inactive
C[C@@H](N)[C@@H](O)c1ccccc1,outcome,[1],inactive
same,Potency,[2],inactive
COc1c2c(cc3c1OCO3)CCN(C)C2,outcome,[1],inactive
same,Potency,[2],inactive
C[C@]12CC[C@@H]3c4ccc(OC(=O)N(CCCl)CCCl)cc4CC[C@H]3[C@@H]1CC[C@@H]2OP(=O)(O)O,outcome,[1],inactive
same,Potency,[2],inactive
CC(NC(C)(C)C)C(=O)c1cccc(Cl)c1 (centres undefined),outcome,[1],inactive
same,Potency,[2],inactive
same,Potency,[3],3.29 µM (active)
same,Potency,[4],inactive
same,Potency,[5],23.3 µM (active)
same,Potency,[6],2.93 µM (active)
same,outcome,[7],inactive
same,outcome,[8],inactive
same,Potency,[9],4.14 µM (active)
same,Potency,[10],4.65 µM (active)
same,Potency,[11],inactive
same,Potency,[12],18.5 µM (active)
CC(C)(C)NCC(O)c1ccccc1Cl (centres undefined),outcome,[1],inactive
same,Potency,[2],inactive
NNc1ccccc1,outcome,[1],inactive
same,Potency,[2],inactive
CCCN(CCC)C(=O)Cc1c(-c2ccc(Cl)cc2)nc2ccc(Cl)cn12,outcome,[1],inactive
same,Potency,[13],inactive
same,Potency,[14],10.4 µM (active)
same,Potency,[4],inactive
same,outcome,[15],inactive
same,Potency,[16],inactive
same,outcome,[17],inactive
same,Potency,[5],inactive
same,outcome,[7],inactive
same,outcome,[8],inactive
same,Potency,[10],18.5 µM (active)
same,outcome,[18],inactive
same,Potency,[11],inactive
same,Potency,[19],7.37 µM (active)
same,Potency,[12],inactive
